Source: PubChem BioAssay (NCATS)
Records with an inconclusive call do not appear. Activity calls are given as the source filed them. Unless noted, calls follow the shape of the dose curve; as a rule, active = well fitted curve in the direction sought with a large enough effect; inconclusive = small, poorly fitted or top-dose-only effect, or another doubt; inactive = no such curve, though single readings can be large; an effect the other way counts as inactive or inconclusive.

Legend:
[1] = P-glycoprotein substrates identified in KB-3-1 adenocarcinoma cell line, qHTS therapeutic library screen (AID 1346986); also: nearly all actives have a fitted effect of over 60% in size
Procedure, shortened: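 72 h cell-killing screen, 500 cells/well, CellTiter-Glo luminescence. Paired lines KB-3-1/KB-8-5-11; P-gp dependence checked by tariquidar co-treatment and HEK-293 MDR-19 versus empty-vector cells.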

[2] = P-glycoprotein substrates identified in KB-8-5-11 adenocarcinoma cell line, qHTS therapeutic library screen (AID 1346987); also: nearly all actives have a fitted effect of over 65% in size; also: potency is read from the fitted curve at half-maximal effect
Procedure, shortened: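 Compounds are pinned in dose-response onto KB-8-5-11 cells (500 cells/well, colchicine-free medium) and left 72 h at 37 degree C. CellTiter-Glo luminescence then yields AC50 values.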

[3] = tested on: Zika virus NS2B-NS3 protease (unlinked complex); experiment: Primary screen GU Rhodamine qHTS for Zika virus inhibitors: Unlinked NS2B-NS3 protease assay (AID 1347159); also: % is scaled to controls: 0 for no effect and ±100 for the full control effect; nearly all actives have a fitted effect of over 60% in size
Procedure, shortened: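 Buffer 10 mM Tris-HCl pH 8.0, 0.01% Tween 20. Unlinked protease 25 nM; compound preincubation 15 min, RT, protected from light. Substrate Rhod110, 1.5 microM; ~15% conversion in 15 min.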

[4] = tested on: Zika virus NS2B-NS3 protease (linked construct); experiment: Primary screen NINDS Rhodamine qHTS for Zika virus inhibitors (AID 1347160); also: % is scaled to controls: 0 for no effect and ±100 for the full control effect; nearly all actives have a fitted effect of over 55% in size
Procedure, shortened: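 Aprotinin served as in-plate control. Conditions: 25 nM linked NS2B-NS3, pH 8.0 Tris buffer, titrated compounds, 15 min preincubation and 15 min reaction with 1.5 microM Rhod110 substrate at room temperature.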

[5] = target: Calcium and integrin-binding protein 1 (Homo sapiens) (UniProt Q99828); experiment: Primary qHTS for Identification of Calcium Integrin Binding Protein 1 (CIB1) Competitor (AID 1508620);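 also: GST tagged CIB1 binding a fluorescein labelled alphaIIb integrin peptide tracer; top concentration of the series differs between compounds; % is scaled to controls: 0 for no effect and ±100 for the full control effect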
Calcium and integrin-binding protein 1 (Homo sapiens), sequence (Q99828 whole entry, looked up): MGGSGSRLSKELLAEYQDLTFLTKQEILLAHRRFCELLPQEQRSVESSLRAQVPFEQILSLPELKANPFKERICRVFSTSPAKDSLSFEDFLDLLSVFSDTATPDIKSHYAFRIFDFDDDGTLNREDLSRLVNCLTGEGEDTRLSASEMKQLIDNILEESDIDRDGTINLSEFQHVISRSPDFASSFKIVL
Procedure, shortened: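 Fluorescence polarization competition: CIB1-GST (1 uM final) preincubated with compound 15 min at room temperature, then FITC-labeled alphaIIb peptide (100 nM final) added for another 15 min. Polarization read at Ex 480/Em 540.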

[6] = Primary redox qHTS assay for identification of artifact compounds. (AID 1845223);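 also: 0% = DMSO and 100% = reference compound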
Procedure, shortened: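 Redox-cycling detection via DTT (250 uM final) oxidation coupled to Amplex Red (25 uM)/HRP (250 mU/mL) in HBSS. 15 min preincubation plus 30 min after DTT, room temperature. Ex/Em 525/598 nm; 4-parameter Hill fit against DMSO and 10 uM DA3003.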

[7] = tested on: CAOV3; experiment: Primary qHTS to identify gynecologic anti-cancer compounds using libraries of approved drugs and bioactive compounds (AID 1345084); conditions: Gynecologic cancer cell panel viability, ATPlite luminescence, 48 h; series mostly up to 57.5 µM; also: nearly all actives have a fitted effect of over 55% in size; also: potency is read from the fitted curve at half-maximal effect
Procedure, shortened: (§1)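 In this quantitative HTS, cell killing is estimated from loss of ATP-dependent luciferase light. Cells see five compound concentrations over a 48 h exposure.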

[8] = tested on: HeLa; experiment: as above; conditions: Gynecologic cancer cell panel viability, ATPlite luminescence, 48 h; series mostly up to 57.5 µM
Procedure, shortened: as §1

[9] = tested on: JEG-3; experiment: as above; conditions: Gynecologic cancer cell panel viability, ATPlite luminescence, 48 h; series mostly up to 57.5 µM
Procedure, shortened: as §1

[10] = tested on: SKOV3; experiment: as above; conditions: Gynecologic cancer cell panel viability, ATPlite luminescence, 48 h; series mostly up to 57.5 µM
Procedure, shortened: as §1

[11] = target: Cytochrome P450 2C9 (Homo sapiens) (UniProt P11712); experiment: Cytochrome P450 family 2 subfamily C member 9 (CYP2C9) small molecule antagonists: luciferase biochemical (cell-free) qHTS assay (AID 1645842; active = well fitted curve in the direction sought with a large enough effect in the repeat runs; an effect the other way counts as inactive or inconclusive; also: potency is read from the fitted curve at half-maximal effect; nearly all actives have a fitted effect of over 55% in size)
Cytochrome P450 2C9 (Homo sapiens), sequence (P11712 whole entry, looked up): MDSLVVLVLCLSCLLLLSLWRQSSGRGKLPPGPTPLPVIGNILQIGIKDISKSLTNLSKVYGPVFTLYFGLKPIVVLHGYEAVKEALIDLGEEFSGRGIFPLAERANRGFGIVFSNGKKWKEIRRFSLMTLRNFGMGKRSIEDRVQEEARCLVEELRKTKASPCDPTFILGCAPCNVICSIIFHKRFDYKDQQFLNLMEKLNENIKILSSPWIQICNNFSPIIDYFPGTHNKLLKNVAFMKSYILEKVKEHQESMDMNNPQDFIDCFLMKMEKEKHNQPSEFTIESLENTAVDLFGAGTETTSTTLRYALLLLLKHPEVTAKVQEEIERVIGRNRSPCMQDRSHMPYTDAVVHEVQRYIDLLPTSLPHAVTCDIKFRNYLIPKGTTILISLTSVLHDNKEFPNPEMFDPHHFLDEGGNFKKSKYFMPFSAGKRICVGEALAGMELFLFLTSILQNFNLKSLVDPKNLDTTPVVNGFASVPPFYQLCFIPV
Procedure, shortened: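 P450-Glo CYP2C9 system: proluciferin substrate with enzyme in mix containing 0.4% BSA, 10 min at room temperature, then NADPH regeneration solution added and incubated 1 h at 37C. Detection reagent stopped reaction; luminescence read after 20 min as RLU.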

[12] = target: Catechol O-methyltransferase (Homo sapiens) (UniProt P21964); experiment: Confirmatory Screen for Target Class Profiling of Small Molecule Inhibitors of Methyltransferases (AID 1745852); conditions: MTase-Glo luminescence, SAH detection, recombinant enzyme; measured here: COMT max response; stronger effect = lower value; as to activity change, negative = inhibition: % is scaled to controls: 0 for no effect and ±100 for the full control effect
Catechol O-methyltransferase (Homo sapiens), sequence (P21964 whole entry, looked up): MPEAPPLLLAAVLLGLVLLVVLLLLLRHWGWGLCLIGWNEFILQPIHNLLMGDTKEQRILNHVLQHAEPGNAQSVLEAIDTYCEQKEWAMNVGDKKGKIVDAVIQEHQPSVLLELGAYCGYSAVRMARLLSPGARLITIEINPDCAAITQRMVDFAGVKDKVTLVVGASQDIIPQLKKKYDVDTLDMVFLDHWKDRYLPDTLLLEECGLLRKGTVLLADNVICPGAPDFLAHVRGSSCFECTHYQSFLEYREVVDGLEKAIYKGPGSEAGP

[13] = target: Guanidinoacetate N-methyltransferase (Homo sapiens) (UniProt Q14353); experiment: as above; conditions: activity change, negative = inhibition: at 57.3 µM (top of the series) unless noted
[14] = target: Nicotinamide N-methyltransferase (Homo sapiens) (UniProt P40261); experiment: as above; conditions: MTase-Glo luminescence, SAH detection, recombinant enzyme; measured here: NNMT max response; stronger effect = lower value
Nicotinamide N-methyltransferase (Homo sapiens), sequence (P40261 whole entry, looked up): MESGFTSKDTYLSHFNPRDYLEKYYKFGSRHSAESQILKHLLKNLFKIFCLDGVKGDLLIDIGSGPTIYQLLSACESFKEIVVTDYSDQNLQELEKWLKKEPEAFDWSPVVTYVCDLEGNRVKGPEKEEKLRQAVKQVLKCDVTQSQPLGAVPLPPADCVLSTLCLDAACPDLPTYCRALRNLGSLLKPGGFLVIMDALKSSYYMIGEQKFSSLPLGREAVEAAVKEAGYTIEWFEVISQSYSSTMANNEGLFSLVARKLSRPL

[15] = qHTS drug screen for cell cycle checkpoint inhibitors in PARPi-resistant BRCA-mutant ovarian cancer cell lines. (AID 1963452; calls by dose curve; also: potency is read from the fitted curve at half-maximal effect); conditions: PEO1/OlaR viability, CellTiter-Glo luminescence, 96 h; for Z-AUC: stronger effect = lower value
Procedure, shortened: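 PEO1, PEO4 and PEO1/OlaR ovarian cancer cells, 600 per well, exposed 96 h at 37C to a dilution series. Viability read by CellTiter-Glo luminescence, normalized to DMSO and empty wells; activity summarized as Z-AUC.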

COc1ccc2c3c([nH]c2c1)C(C=C(C)C)N1C(=O)C2CCCN2C(=O)C1C3 (stereo unspecified)
inactive: Potency [1] | Potency [2] | Potency [3] | Potency [4] | Potency [5] | Potency [6] | Potency [7] | Potency [8] | Potency [9]

COC1CC(O[C@H]2CC[C@]3(C)C4CC[C@]5(C)[C@@H](C6=CC(=O)OC6)[C@@H](OC(C)=O)C[C@]5(O)C4CC[C@@H]3C2)OC(C)C1O (stereo partly specified)
inactive: Potency [3] | Potency [4] | Potency [5]
active: Potency [2] 563 nM | Potency [7] 1260 nM | Potency [10] 794 nM

CO[C@@H]1[C@H](O)[C@@H](O[C@@H]2C[C@H]3CC[C@@H]4C(CC[C@]5(C)[C@@H](C6=CC(=O)OC6)CC[C@]45O)[C@@]3(C)[C@H](O)C2)O[C@H](C)[C@@H]1O (stereo partly specified)
active: Potency [2] 252 nM | Potency [7] 631 nM | Potency [8] 199 nM | Potency [9] 891 nM | Potency [10] 251 nM
inactive: Potency [3] | Potency [5]

CC[C@H]1C[C@@H]2CC[C@@H](O2)[C@@H](C)C(=O)O[C@H](CC)C[C@H]2CC[C@H](O2)[C@H](C)C(=O)O[C@@H](C)C[C@@H]2CC[C@@H](O2)[C@@H](C)C(=O)O[C@H](CC)C[C@H]2CC[C@H](O2)[C@H](C)C(=O)O1
inactive: Potency [3] | Potency [4] | Potency [5] | Potency [6] | Potency [9]
active: Potency [2] 968 nM | Potency [7] 398 nM | Potency [8] 562 nM | Potency [10] 251 nM

CN(C)c1cc2c(cc1Sc1nc3c(N)nccc3n1CCNCC(C)(C)C)OCO2
active: Potency [2] 517 nM | Potency [11] 3790 nM | Potency [15] 1550 nM | Potency [7] 1120 nM | Potency [9] 11200 nM | Potency [10] 5620 nM
-13.6%: activity [12]
-41.4%: activity [14]
-1.43: Z-AUC ([15]; measured here: PEO1 parental Z-AUC)
-4.13%: activity change, negative = inhibition [13]
-1: Z-AUC ([15]; measured here: PEO4 Z-AUC)
inactive: Potency [3] | Potency [5] | Potency [8]

CC(=O)OC[C@]12C[C@H](O)C(C)=C[C@H]1O[C@@H]1[C@H](O)[C@@H](O)[C@@]2(C)[C@]12CO2
active: Potency [2] 4040 nM | Potency [7] 3980 nM | Potency [8] 7940 nM | Potency [10] 3980 nM
inactive: Potency [3] | Potency [4] | Potency [5] | Potency [6]

CO[C@@H]1C[C@H](O[C@H]2CC[C@@]3(C)C(CCC4C3CC[C@]3(C)[C@@H](C5=CC(=O)OC5)[C@@H](OC(C)=O)CC43O)C2)O[C@H](C)[C@@H]1O[C@H]1O[C@H](CO[C@@H]2O[C@H](CO)[C@@H](O)[C@H](O)[C@H]2O)[C@@H](O)[C@H](O)[C@H]1O (stereo partly specified)
active: Potency [2] 873 nM | Potency [7] 2240 nM | Potency [8] 1580 nM | Potency [10] 2000 nM
inactive: Potency [3] | Potency [4] | Potency [5] | redox activity (% of DA3003) [6] 15.6% [at 11.5 µM]

CC(=O)OC[C@]12C[C@H](OC(=O)CC(C)C)C(C)=C[C@H]1O[C@@H]1[C@H](O)[C@@H](OC(C)=O)[C@@]2(C)[C@@]12CO2
active: Potency [2] 25.2 nM | Potency [7] 89.1 nM | Potency [8] 158 nM | Potency [9] 1000 nM
inactive: Potency [3] | Potency [4] | Potency [5]

C=CCN1CC[C@]23c4c5ccc(O)c4O[C@H]2[C@@H](O)CC[C@@]3(O)[C@H]1C5
inactive: Potency [2] | Potency [3] | Potency [5] | Potency [6] | Potency [7] | Potency [9] | Potency [10]

C[C@@H]1C[C@@H](O)[C@]2(O)O[C@@H]3C[C@@]4(C=O)C(CC[C@@H]5C4CC[C@]4(C)[C@@](O)(C6=CC(=O)OC6)CC[C@]54O)C[C@H]3OC2O1 (stereo partly specified)
active: Potency [2] 1590 nM
